Rows were chosen to be rich in hits. Some 12% of all compounds tested hit in one or more screens of this group.
HP1b binding inh: HP1-beta chromodomain-methylated histone interaction inhibition; P83916; AlphaScreen HP1-beta / biotin-H3K9me3 peptide binding; Potency, µM (doses to about 114 µM), for the others: top-dose activity change, negative = inhibition, usual class: inhibitors; 390,000 tested, 0.56% active; AID 540317; also: nearly all actives have a fitted effect of over 70% in size
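HP1-beta protein (50 nM final) preincubated 30 min at room temperature with biotinylated H3(1-18)K9me3 peptide (50 nM) in PBS pH 7.4, 0.01% Tween-20, then compound added for 30 min. AlphaScreen streptavidin donor/nickel chelate acceptor beads (10 ug/mL final), 30 min dark, luminescence read.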
JMJD2A Tudor: JMJD2A Tudor domain (human) inhibition; O75164; AlphaScreen JMJD2A-Tudor / H3K4me3 peptide binding; Potency, µM (doses to about 114 µM), inactives show top-dose activity change, negative = inhibition, most hits filed as inhibitors; 390,000 tested, 4.4% active; AID 504339; also: % is scaled to controls: 0 for no effect and ±100 for the full control effect; nearly all actives have a fitted effect of over 50% in size
Target sequence (O75164 whole entry, looked up, the tested form may be a part): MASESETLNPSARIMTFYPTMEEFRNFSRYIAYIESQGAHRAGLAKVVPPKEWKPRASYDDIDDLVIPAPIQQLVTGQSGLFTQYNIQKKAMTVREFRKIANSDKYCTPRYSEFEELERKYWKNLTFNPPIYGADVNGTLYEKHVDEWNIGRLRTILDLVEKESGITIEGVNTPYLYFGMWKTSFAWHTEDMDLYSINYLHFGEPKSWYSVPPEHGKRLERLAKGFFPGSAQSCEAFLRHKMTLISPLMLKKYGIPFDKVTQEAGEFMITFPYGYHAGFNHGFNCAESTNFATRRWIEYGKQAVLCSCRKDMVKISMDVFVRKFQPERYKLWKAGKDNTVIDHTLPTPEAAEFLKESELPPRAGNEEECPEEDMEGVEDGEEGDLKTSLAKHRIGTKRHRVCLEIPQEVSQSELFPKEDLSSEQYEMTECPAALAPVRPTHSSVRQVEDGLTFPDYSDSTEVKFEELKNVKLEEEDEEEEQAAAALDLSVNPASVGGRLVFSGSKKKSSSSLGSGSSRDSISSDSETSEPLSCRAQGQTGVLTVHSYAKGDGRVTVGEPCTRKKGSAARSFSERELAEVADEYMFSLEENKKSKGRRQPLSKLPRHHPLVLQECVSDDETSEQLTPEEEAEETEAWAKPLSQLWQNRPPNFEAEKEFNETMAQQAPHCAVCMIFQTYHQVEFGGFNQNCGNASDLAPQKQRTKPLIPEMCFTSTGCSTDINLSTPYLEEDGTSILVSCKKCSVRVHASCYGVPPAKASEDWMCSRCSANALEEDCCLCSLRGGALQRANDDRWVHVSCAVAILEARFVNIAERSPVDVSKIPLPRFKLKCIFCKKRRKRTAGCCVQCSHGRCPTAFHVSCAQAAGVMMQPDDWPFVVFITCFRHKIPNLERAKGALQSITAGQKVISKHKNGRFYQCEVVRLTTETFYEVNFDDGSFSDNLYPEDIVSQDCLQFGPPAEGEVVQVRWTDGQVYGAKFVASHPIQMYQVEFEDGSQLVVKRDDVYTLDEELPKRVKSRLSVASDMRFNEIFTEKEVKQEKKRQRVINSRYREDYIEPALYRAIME
L3MBTL1 inh: L3MBTL1 (human) inhibition. 230,000 tested, 0.66% active. AID 485360. AlphaScreen L3MBTL1–H3K9me1 peptide binding. Potency, µM (series often up to 57.1 µM), for the others: top-dose activity, negative = inhibition, most hits filed as inhibitors; also: % is scaled to controls: 0 for no effect and ±100 for the full control effect; nearly all actives have a fitted effect of over 60% in size
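First, the protein-peptide complex forms for 30 min at room temperature (L3MBTL1 50 nM, biotinylated H3K9me1 peptide 75 nM). Next, compounds are pin-transferred and incubated 30 min. Finally, AlphaScreen beads are added and read after 30 min.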
BAZ2B inh: blocks human BAZ2B | Q9UIF8 | AlphaScreen BAZ2B-H3K14Ac peptide displacement | Potency, µM (top dose mostly 114 µM), for the others: top-dose activity change, negative = inhibition, hits mostly inhibitors | 360,000 tested, 4.4% active | AID 504333; also: % is scaled to controls: 0 for no effect and ±100 for the full control effect; nearly all actives have a fitted effect of over 60% in size
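Complex of BAZ2B and biotin-H3K14Ac (50 nM apiece) forms over 30 min at RT, then faces library compounds up to 110 uM for another 30 min; AlphaScreen beads added, 20 min dark incubation, luminescence read.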
Sfp inh: inhibitors of Bacillus subtilis Sfp phosphopantetheinyl transferase; 310,000 tested, 3.5% active; Potency, µM, without a hit: largest response in the series, negative = inhibition, actives largely listed as inhibitors; Q9F4F7; Biochemical Sfp PPTase activity, qHTS;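 also: the enzyme is Sfp with the accession as filed and its product quenches rhodamine fluorescence; 0% = enzyme reaction without inhibitor and -100% = no enzyme wells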
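Step 1, compound plus 15 nM Sfp-PPTase, 15 min, room temperature. Step 2, add rhodamine-CoA (5 uM) and BHQ-2-YbbR (12.5 uM). Step 3, read 525/598 nm fluorescence at 0 and 30 min.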
G9a block: blocks human histone lysine methyltransferase G9a; Q96KQ7; G9a H3K9 monomethylation, AlphaScreen, 2 h; Potency, µM (doses to about 102 µM), for the others: at the highest dose activity, negative = inhibition, actives largely listed as inhibitors; 350,000 tested, 8.8% active; also: % is scaled to controls: 0 for no effect and ±100 for the full control effect; nearly all actives have a fitted effect of over 75% in size
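Readings reflect AlphaScreen signal from monomethyl-H3K9 antibody detection. HMT at 20 nM; substrate b-H3K9 500 nM; cofactor SAM 20 uM; 2 h RT reaction; compounds tested as titrations in qHTS with 15 min preincubation.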
Starred values were filed as active, the others as inactive; ? = inconclusive; nt = no result shown; [ ] = another dose, or the depositor's remark. Calls follow the shape of the dose curve; as a rule, active = well fitted curve in the direction sought with a large enough effect; inconclusive = small, poorly fitted or top-dose-only effect, or another doubt; inactive = no such curve, though single readings can be large; an effect the other way counts as inactive or inconclusive. Potency is read from the fitted curve at half-maximal effect.

SMILES | HP1b binding inh | JMJD2A Tudor | L3MBTL1 inh | BAZ2B inh | Sfp inh | G9a block
COc1cc(CNCc2cc(OC)c(OC)c(OC)c2)cc(OC)c1 | ? | 20µM* | 8.8% | ? | -20.9% | nt
CCOc1cc(S(=O)(=O)n2ccnc2)ccc1Cl | 5.7% | 5.6% | 7.6%[11.4 µM] | 79.4µM* | 6.2% | ?
O=C1C=C(c2ccc3ccccc3c2)C[C@@H](c2ccc(F)cc2)C1 | 45.6% | -14.5% | 8.6% | -7.0% | nt | 7.6%[0.501 µM]
c1ccc(OCCN2CCN(C(c3ccccc3)c3ccccc3)CC2)cc1 | 15.9% | -33.2% | 0.5% | -14.0% | -5.1% | nt
Cc1ccc(C)c(NC(=O)c2ccc3c(c2)CCCN3S(C)(=O)=O)c1 | 38.7% | -22.6% | nt | 0.9% | nt | 10.7%[59 µM]
Cn1cccc1/C=N/NC(=O)c1cccs1 | 14.7% | -8.9% | nt | -34.5% | 11.0% | 16.2%
CCN(CC(=O)NCc1cccs1)C(=O)c1ccc(Cl)c(Cl)c1 | 18.3% | -15.0% | 6.7% | nt | nt | nt
CCOc1ccc(CCNC(=O)CSc2n[nH]c(N)n2)cc1OCC | ? | 17.8µM* | nt | -23.3% | ? | 8.91µM*
CCCCC(=O)Nc1nnn(CCC)n1 | 6.8% | -7.1% | nt | 4.5% | 6.9% | 4.0%[12.7 µM]
CC(C)C1Cc2c(sc(NC(=S)NC(=O)c3ccccc3)c2C#N)CO1 (stereo not given) | 52.4% | -18.4% | -6.7% | 11.1% | 3.2% | -25.5%[59 µM]
Cc1ccc(C(=O)OCC(=O)c2ccc(Br)cc2)cc1S(=O)(=O)N1CCOCC1 | 19.7% | -14.2% | nt | nt | nt | nt
COc1ccc(C2C=C(c3ccc(F)cc3)Nc3nc(-c4ccc(Cl)cc4)nn32)cc1 (stereo not given) | 68.1% | -33.9% | nt | -0.9% | nt | -12.6%[59 µM]
O=C(Cn1c(=O)n(Cc2ccc3c(c2)OCO3)c(=O)c2oc3ccccc3c21)Nc1ccccc1F | 47.3% | 10.6% | nt | -16.2% | nt | 1.8%[59 µM]
O=C(OCC(=O)N1CCc2ccccc2C1)c1ccc(N2CCOCC2)c([N+](=O)[O-])c1 | -1.0% | -28.2% | -4.6% | -35.2% | 0.7% | 39.8µM*
O=c1oc2ccccc2cc1-c1nnc(Nc2ccc(Cl)cc2Cl)s1 | 12.4% | -23.5% | nt | 3.3% | nt | 10.1%[59 µM]
CC1=C(c2ccc(Cl)cc2)[N+](=O)C(C)(C)N1[O-] | -10.7% | -25.6% | 2.0% | -2.4% | -4.4% | 50.1µM*
O=C(CNC(=O)c1cccc(F)c1)OCC(=O)N1CCN(C(=O)c2ccco2)CC1 | 33.7% | -9.1% | nt | 0.2% | 2.9% | -11.9%[59 µM]
CCn1c(-c2ccc3ncccc3c2)n[nH]c1=S | 29.4% | 5.01µM* | 1.6% | 3.0% | 16.4% | 10µM*
O=C(c1ccc2c(c1)N(Cc1ccccc1)C(=O)c1ccccc1S2(=O)=O)N1CCN(c2ccccc2)CC1 | 18.1% | -25.9% | nt | ? | nt | -39.0%[59 µM]
COc1ccc(NC(=O)COC(=O)c2cc(C)oc2C)c([N+](=O)[O-])c1 | 14.7% | -21.9% | 1.0% | -34.1% | nt | ?
O=C(CC1N=C2c3ccccc3N=C(SCc3ccc(Cl)cc3)N2C1=O)NCCc1ccccc1 (stereo not given) | 30.7% | 79.4µM* | nt | -0.2% | nt | 6.9%[59 µM]
CCCC(=O)Nc1ccc(C2C(=O)c3ccccc3C2=O)cc1 | -16.4% | -24.5% | -6.7% | ? | -0.2% | 79.4µM*
CCOc1ccc(C2C(C(=O)c3cccs3)=C(O)C(=O)N2CCN2CCOCC2)cc1 (stereo not given) | 46.2% | -2.0% | nt | -20.8% | -2.7% | 50.1µM*
COc1ccc(C(C)NC(=O)Cc2cccs2)cc1OC (stereo not given) | 12.2% | -5.2% | nt | -4.8% | -1.6% | nt
CC(C)(C)C1CCc2c(sc(NC(=O)Cn3nnc(-c4cccc(C(F)(F)F)c4)n3)c2C#N)C1 (stereo not given) | 11.5% | -17.2% | nt | -14.6% | nt | -27.2%[59 µM]
SMILES | HP1b binding inh | JMJD2A Tudor | L3MBTL1 inh | BAZ2B inh | Sfp inh | G9a block
COc1ccc(NCC(O)Cn2c(C)c(C)c3ccccc32)cc1 (stereo not given) | 39.8µM* | ? | ? | 39.8µM* | 5.4% | nt
CCCC1(C(=O)O)NC(c2ccccc2O)C2C(=O)N(Cc3ccccc3)C(=O)C21 (stereo not given) | 59.9% | -13.8% | nt | ? | ? | ?
CCC/C=C1/CCCOC(C(=O)NCCOC)(C(F)(F)F)C1 (stereo not given) | 9.8% | -6.2% | nt | nt | 3.6% | nt
Cc1cc(C)c(NC(=O)Cn2nc3c(cc2=O)CCCC3)c(C)c1 | 29.3%[57 µM] | -1.0% | nt | 0.3% | nt | -1.3%[59 µM]
CCC(=O)Nc1nnc(S(=O)(=O)N2CCc3ccccc32)s1 | 0.2% | -11.3% | 6.2% | ? | 6.3% | -10.7%
COc1cccc(OC)c1C(=O)OCC(=O)N(c1ccccc1)C1CCCCC1 | 13.3% | -16.6% | -6.6% | 1.9% | nt | -4.2%[12.7 µM]
CCN(CC(=O)Nc1c(F)cccc1F)C(=O)CNC(=O)c1cccc(C)c1 | 7.1% | -11.3% | nt | -1.1% | 11.8% | 20.9%
CCOC(=O)Cc1csc(NC(=O)c2ccco2)n1 | 15.3% | 79.4µM* | -0.2% | -2.6% | -1.0% | -5.0%[12.7 µM]
Cc1cccc(C)c1NC(=O)/C(C#N)=C/c1ccc(-c2ccc(C(=O)O)cc2)o1 | 11.8% | -28.3% | nt | ? | 4.0% | 44.7µM*
Cc1ccc(N=Cc2cccc(O)c2O)c(C)c1 | 15.8µM* | 35.5µM* | 31.6µM* | -31.8% | 3.55µM* | ?
